Laboratory results taken from the supplement of paper PMC9023506.
Structures can show the parent of a compound that is named as a salt.

System: Danio rerio larvae (5 dpf)
Experiment: optomotor response to green moving lines, difference vs DMSO (percentage points (treated minus DMSO)); higher = more of the behaviour than the DMSO vehicle control
Settings: 10 µM; exposure time: 3 h pre-incubation + 3 h imaging
Protocol: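 5-dpf wild-type zebrafish larvae were imaged in 96-well plates. They were treated with 190 Tocris FDA-approved drugs at 10 µM (1 µl/ml DMSO) for 3 h before and 3 h during imaging at 28.5 °C, 48 larvae per drug. Automated image analysis gave % time moving and optomotor responses. Values are drug group mean minus DMSO vehicle mean (n=844), in percentage points, for 10 behaviours.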

SMILES | optomotor response to green moving lines
CN1C[C@H](C(=O)N[C@]2(C)O[C@@]3(O)[C@@H]4CCCN4C(=O)[C@H](Cc4ccccc4)N3C2=O)C[C@@H]2c3cccc4[nH]cc(c34)C[C@H]21 [Dihydroergotamine mesylate] | 16.2
C=CCN1C[C@H](C(=O)N(CCCN(C)C)C(=O)NCC)C[C@@H]2c3cccc4[nH]cc(c34)C[C@H]21 [Cabergoline] | -10.2
CC(O)(CS(=O)(=O)c1ccc(F)cc1)C(=O)Nc1ccc(C#N)c(C(F)(F)F)c1 (stereo unspecified) [Bicalutamide] | 1.12
CCN(C)C(=O)Oc1cccc([C@H](C)N(C)C)c1 [Rivastigmine tartrate] | -8.15
COc1ccc(C(CN(C)C)C2(O)CCCCC2)cc1 (stereo unspecified) [Venlafaxine hydrochloride] | 1.84
CC(C)C[C@H]1C(=O)N2CCC[C@H]2[C@]2(O)O[C@](NC(=O)[C@@H]3C=C4c5cccc6[nH]c(Br)c(c56)C[C@H]4N(C)C3)(C(C)C)C(=O)N12 [Bromocriptine mesylate] | -20.3
CC[C@@H](C(N)=O)N1CCCC1=O [Levetiracetam] | 4.63
O=c1[nH]c2ccccc2n1C1CCN(CCCC(c2ccc(F)cc2)c2ccc(F)cc2)CC1 [Pimozide] | -16.3
C=C1C[C@@H]2[C@H](CC[C@]3(C)C(=O)CC[C@@H]23)[C@@]2(C)C=CC(=O)C=C12 [Exemestane] | 9.98
N[C@@H]1C[C@H]1c1ccccc1 [Tranylcypromine hydrochloride] | 0.888
COc1cc2c(cc1OC)C1CC(=O)C(CC(C)C)CN1CC2 (stereo unspecified) [Tetrabenazine] | -9.74
